Experimental data as given in PubChem BioAssay (EPA / NIEHS).
Records with an inconclusive call do not appear. Activity calls are given as the source filed them. Rule for the calls, unless noted: active = hit-call score of the fitted dose curve at least 0.9, where 1 is the maximum; inactive = score below 0.9.

Key:
[1] = target: Hypoxia-inducible factor 1-alpha (Homo sapiens) (UniProt Q16665); assay: ATG_HIF1a_CIS: Attagene CIS-FACTORIAL HepG2 Assay for human Hypoxia Inducible Factor 1 (HIF1A) (AID 2282951); details: HepG2 Attagene cis-factorial HIF1a reporter transcription; actives raise or lower the signal
Hypoxia-inducible factor 1-alpha (Homo sapiens), sequence (Q16665 whole entry, looked up): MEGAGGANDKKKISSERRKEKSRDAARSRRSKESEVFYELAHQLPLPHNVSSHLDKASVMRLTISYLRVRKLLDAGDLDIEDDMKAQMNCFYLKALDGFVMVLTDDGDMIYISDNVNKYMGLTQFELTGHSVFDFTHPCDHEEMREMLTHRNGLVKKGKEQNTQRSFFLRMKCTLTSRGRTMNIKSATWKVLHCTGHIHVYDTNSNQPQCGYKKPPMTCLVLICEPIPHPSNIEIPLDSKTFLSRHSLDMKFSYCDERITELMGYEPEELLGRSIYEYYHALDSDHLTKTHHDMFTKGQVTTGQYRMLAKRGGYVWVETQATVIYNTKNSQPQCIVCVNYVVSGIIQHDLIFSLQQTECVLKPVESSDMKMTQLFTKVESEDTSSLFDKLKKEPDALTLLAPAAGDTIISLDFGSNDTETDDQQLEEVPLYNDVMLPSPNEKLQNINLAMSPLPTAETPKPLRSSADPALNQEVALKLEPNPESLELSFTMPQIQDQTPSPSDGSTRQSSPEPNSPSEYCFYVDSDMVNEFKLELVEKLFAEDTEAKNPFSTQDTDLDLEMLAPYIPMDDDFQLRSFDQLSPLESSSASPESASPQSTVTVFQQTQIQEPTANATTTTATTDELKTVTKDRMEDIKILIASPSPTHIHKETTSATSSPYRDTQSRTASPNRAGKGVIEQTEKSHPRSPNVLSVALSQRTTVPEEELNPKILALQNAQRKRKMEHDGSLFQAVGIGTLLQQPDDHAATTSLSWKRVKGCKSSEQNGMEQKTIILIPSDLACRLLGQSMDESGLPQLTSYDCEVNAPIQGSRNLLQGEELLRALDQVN
How it was run: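 Dosed 24 h, transfected HepG2 cells yielded total RNA whose reporter transcripts were RT-PCR-amplified and sized by capillary electrophoresis using fluorescent labelling; DMSO defined baseline, with gain and loss of signal both fitted.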

[2] = target: Hepatocyte nuclear factor 6 (Homo sapiens) (UniProt Q9UBC0); assay: ATG_HNF6_CIS: Attagene CIS-FACTORIAL HepG2 Assay for human Hepatocyte Nuclear Factor 6 (HNF6) (AID 2282952); details: HepG2 Attagene cis-factorial HNF6 reporter transcription; actives raise or lower the signal
Hepatocyte nuclear factor 6 (Homo sapiens), sequence (Q9UBC0 whole entry, looked up, the tested form may be a part): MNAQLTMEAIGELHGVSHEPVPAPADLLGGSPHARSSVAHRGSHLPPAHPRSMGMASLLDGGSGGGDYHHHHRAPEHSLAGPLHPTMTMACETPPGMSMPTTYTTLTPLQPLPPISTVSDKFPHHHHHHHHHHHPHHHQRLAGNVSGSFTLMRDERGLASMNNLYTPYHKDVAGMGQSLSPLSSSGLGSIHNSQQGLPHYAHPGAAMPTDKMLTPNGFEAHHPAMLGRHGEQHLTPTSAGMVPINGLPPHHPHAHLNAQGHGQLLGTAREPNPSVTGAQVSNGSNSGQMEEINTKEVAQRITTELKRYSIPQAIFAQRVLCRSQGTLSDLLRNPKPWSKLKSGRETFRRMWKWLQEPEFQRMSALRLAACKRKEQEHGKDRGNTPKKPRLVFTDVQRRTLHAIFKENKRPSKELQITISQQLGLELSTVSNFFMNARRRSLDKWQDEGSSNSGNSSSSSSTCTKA
How it was run: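 Twenty-four-hour chemical treatment of reporter-transfected HepG2 cells precedes RNA isolation, DNase-treated reverse transcription and PCR of reporter sequences. Labelled fragments are sized by capillary electrophoresis and fitted bidirectionally versus DMSO.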

[3] = target: Heat shock factor protein 1 (Homo sapiens) (UniProt Q00613); assay: ATG_HSE_CIS: Attagene CIS-FACTORIAL HepG2 Assay for human Heat Shock Transcription Factor 1 (HSE) (AID 2282953); details: HepG2 HSE cis-reporter, Attagene RNA transcription; actives raise or lower the signal
Heat shock factor protein 1 (Homo sapiens), sequence (Q00613 whole entry, looked up): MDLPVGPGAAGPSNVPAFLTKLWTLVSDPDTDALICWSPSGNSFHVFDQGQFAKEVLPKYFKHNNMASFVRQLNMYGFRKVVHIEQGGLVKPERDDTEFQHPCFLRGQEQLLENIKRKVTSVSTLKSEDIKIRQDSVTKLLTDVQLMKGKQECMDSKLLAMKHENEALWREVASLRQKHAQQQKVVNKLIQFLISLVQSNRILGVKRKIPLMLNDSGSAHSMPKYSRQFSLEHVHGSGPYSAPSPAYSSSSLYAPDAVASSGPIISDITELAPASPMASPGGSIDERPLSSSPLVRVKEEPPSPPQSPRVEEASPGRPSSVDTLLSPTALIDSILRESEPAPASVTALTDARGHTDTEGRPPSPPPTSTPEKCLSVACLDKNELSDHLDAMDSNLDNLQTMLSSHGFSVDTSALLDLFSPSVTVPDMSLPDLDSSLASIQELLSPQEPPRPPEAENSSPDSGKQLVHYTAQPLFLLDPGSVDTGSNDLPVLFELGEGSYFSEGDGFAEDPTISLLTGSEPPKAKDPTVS
How it was run: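 Using HepG2 with transfected cis-driven reporter constructs, compound effects on endogenous factor activity are scored as reporter mRNA change at 24 h. Detection: RT-PCR, HpaI digestion, capillary electrophoresis; bidirectional fitting to DMSO.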

[4] = ATG_MRE_CIS: Attagene CIS-FACTORIAL HepG2 Assay for human Metal Responsive Element (MRE) (AID 2282954); details: HepG2 MRE cis-reporter transcription, Attagene multiplex; actives raise or lower the signal
How it was run: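 RT-PCR/capillary electrophoresis readout of reporter mRNA, 24 h post-dosing, in HepG2 cells transfected with multiplexed cis-regulated reporter constructs. Gain or loss of signal fitted bidirectionally against DMSO baseline.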

[5] = ATG_PBREM_CIS: Attagene CIS-FACTORIAL HepG2 Assay for human Phenobarbital-responsive Enhancer Module (PBREM) (AID 2282955); details: HepG2 PBREM cis-reporter, Attagene multiplexed transcription; actives raise or lower the signal
How it was run: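 Transfected liver-derived HepG2 cells exposed 24 h; PBREM reporter transcript quantified via RT-PCR and capillary electrophoresis, with activity in either direction referenced to DMSO.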

[6] = target: Paired box protein Pax-6 (Homo sapiens) (UniProt P26367); assay: ATG_Pax6_CIS: Attagene CIS-FACTORIAL HepG2 Assay for human Paired Box 6 (PAX6) (AID 2282956); details: HepG2 CIS-FACTORIAL PAX6 reporter transcription, RNA readout; actives raise or lower the signal
Paired box protein Pax-6 (Homo sapiens), sequence (P26367 whole entry, looked up): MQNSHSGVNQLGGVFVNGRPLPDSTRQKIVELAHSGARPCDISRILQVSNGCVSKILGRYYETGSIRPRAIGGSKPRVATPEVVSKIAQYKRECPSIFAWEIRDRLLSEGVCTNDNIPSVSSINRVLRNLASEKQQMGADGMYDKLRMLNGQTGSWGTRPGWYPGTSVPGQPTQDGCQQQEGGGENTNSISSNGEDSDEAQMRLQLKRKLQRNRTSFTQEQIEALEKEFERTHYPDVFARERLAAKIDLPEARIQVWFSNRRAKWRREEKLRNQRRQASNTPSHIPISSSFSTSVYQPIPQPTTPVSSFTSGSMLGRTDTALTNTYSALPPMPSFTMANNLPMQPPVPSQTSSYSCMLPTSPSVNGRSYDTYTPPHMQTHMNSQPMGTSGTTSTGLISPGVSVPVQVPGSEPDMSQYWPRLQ
How it was run: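 Read-out is reporter transcript level, measured by RT-PCR with fluorescent primer extension and capillary electrophoresis after 24 h dosing of transfected HepG2 cells. Activity in either direction fitted relative to DMSO control.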

[7] = ATG_PXRE_CIS: Attagene CIS-FACTORIAL HepG2 Assay for human Pregnane X Receptor Element (PXRE) (AID 2282957); details: HepG2 Attagene CIS-FACTORIAL PXRE reporter, mRNA; actives raise or lower the signal
How it was run: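 Bidirectional activity, baselined to DMSO, derived from reporter mRNA fluorescence (RT-PCR plus capillary electrophoresis) in HepG2 cells bearing cis-promoter reporter units, 24 h exposure.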

[8] = ATG_PPRE_CIS: Attagene CIS-FACTORIAL HepG2 Assay for human Peroxisome Proliferator-activated Response Element (PPRE) (AID 2282958); details: HepG2 PPRE cis-element reporter, Attagene transcription factor profiling; actives raise or lower the signal
How it was run: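 Measured endpoint: PPRE-controlled reporter mRNA, detected by RT-PCR and capillary electrophoresis fluorescence, from transiently transfected HepG2 cells 24 h after dosing. Curves fitted in both directions using DMSO baseline.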

[9] = ATG_RORE_CIS: Attagene CIS-FACTORIAL HepG2 Assay for human RAR-related Orphan Receptor Element (RORE) (AID 2282959); details: HepG2 Attagene cis-factorial RORE reporter, mRNA; actives raise or lower the signal
How it was run: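 Transiently transfected HepG2 reporter cells were treated 24 h. Reporter transcripts were detected by RT-PCR and capillary electrophoresis, with bidirectional fitting against DMSO.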

[10] = ATG_Sox_CIS: Attagene CIS-FACTORIAL HepG2 Assay for human SRY-box transcription factor (SOX) (AID 2282960); details: HepG2 Attagene cis-factorial SOX reporter, mRNA; actives raise or lower the signal
How it was run: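 Gain- or loss-of-signal endpoint, fitted bidirectionally with DMSO as negative control. Based on reporter mRNA from transfected HepG2 cells harvested 24 h post-treatment and quantified via RT-PCR and capillary electrophoresis.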

[11] = target: Transcription factor Sp1 (Homo sapiens) (UniProt P08047); assay: ATG_Sp1_CIS: Attagene CIS-FACTORIAL HepG2 Assay for human Specificity Protein 1 (Sp1) (AID 2282961); details: HepG2 Sp1 cis-reporter transcription, actives raise or lower the signal
Transcription factor Sp1 (Homo sapiens), sequence (P08047 whole entry, looked up, the tested form may be a part): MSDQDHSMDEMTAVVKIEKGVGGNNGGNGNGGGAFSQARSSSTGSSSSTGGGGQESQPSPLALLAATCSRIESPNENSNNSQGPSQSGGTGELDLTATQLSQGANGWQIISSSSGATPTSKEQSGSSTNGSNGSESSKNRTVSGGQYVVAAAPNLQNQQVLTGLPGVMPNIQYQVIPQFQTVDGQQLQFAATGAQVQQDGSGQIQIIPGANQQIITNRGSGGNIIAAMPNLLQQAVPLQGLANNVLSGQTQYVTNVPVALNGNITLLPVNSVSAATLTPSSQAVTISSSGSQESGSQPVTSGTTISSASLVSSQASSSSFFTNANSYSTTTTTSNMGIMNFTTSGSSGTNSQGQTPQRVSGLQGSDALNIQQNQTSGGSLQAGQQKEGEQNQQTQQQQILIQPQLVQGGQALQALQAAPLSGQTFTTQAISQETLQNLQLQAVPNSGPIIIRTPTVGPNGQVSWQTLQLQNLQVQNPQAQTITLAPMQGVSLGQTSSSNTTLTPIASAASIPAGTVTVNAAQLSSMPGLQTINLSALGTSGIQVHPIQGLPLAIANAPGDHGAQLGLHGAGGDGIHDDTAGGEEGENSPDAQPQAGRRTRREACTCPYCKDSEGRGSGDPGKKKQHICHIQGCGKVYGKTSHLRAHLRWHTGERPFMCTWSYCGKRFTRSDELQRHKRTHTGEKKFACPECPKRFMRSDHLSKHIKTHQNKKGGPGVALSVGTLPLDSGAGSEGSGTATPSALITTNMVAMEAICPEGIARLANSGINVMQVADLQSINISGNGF
How it was run: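 Endpoint reflects endogenous Sp1 transcriptional activity, not an exogenous fusion protein: HepG2 cells with transfected cis-regulated reporters, 24 h dosing, RT-PCR/capillary electrophoresis mRNA read-out, DMSO-normalised bidirectional fit.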

[12] = ATG_SREBP_CIS: Attagene CIS-FACTORIAL HepG2 Assay for human Sterol Regulatory Element Binding (SREBP) (AID 2282962); details: HepG2 Attagene cis-factorial SREBP reporter, mRNA; actives raise or lower the signal
How it was run: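 Endogenous SREBP activity read as cis-element-driven reporter transcript in transiently transfected HepG2, 24 h post-dosing; quantified via RT-PCR plus capillary electrophoresis of fluorescent fragments. Gain or loss of signal fitted relative to DMSO baseline.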

[13] = target: Signal transducer and activator of transcription 3 (Homo sapiens) (UniProt P40763); assay: ATG_STAT3_CIS: Attagene CIS-FACTORIAL HepG2 Assay for human Signal Transducer and Activator of Transcription 3 (STAT3) (AID 2282963); details: HepG2, Attagene cis-factorial STAT3 reporter transcription; actives raise or lower the signal
Signal transducer and activator of transcription 3 (Homo sapiens), sequence (P40763 whole entry, looked up, the tested form may be a part): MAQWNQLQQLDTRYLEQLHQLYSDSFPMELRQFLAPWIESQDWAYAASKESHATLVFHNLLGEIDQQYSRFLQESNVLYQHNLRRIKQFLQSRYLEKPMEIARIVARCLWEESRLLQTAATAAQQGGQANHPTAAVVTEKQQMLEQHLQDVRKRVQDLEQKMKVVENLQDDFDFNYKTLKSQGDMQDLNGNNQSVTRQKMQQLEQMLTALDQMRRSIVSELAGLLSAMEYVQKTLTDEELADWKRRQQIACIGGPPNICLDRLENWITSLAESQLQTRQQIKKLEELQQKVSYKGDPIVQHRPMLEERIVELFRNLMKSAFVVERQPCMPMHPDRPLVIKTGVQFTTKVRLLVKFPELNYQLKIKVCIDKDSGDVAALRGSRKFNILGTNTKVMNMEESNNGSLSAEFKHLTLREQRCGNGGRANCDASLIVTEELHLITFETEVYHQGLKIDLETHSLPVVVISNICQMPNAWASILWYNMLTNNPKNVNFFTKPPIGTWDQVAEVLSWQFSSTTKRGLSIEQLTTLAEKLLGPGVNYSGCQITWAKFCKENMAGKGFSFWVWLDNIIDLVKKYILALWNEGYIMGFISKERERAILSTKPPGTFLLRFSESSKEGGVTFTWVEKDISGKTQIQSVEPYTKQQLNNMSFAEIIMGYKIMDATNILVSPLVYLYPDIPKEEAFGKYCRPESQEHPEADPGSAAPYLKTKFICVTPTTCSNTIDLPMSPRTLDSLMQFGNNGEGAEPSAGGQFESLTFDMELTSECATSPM
How it was run: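 Readout: fluorescent reporter mRNA fragments resolved by capillary electrophoresis. Setup: HepG2 transfected with MRTUs reporting endogenous transcription-factor activity, dosed 24 h. Gain or loss of signal fitted bidirectionally against DMSO control.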

[14] = ATG_TA_CIS: Attagene CIS-FACTORIAL HepG2 Assay for human TA Basal Promoter (AID 2282964); details: HepG2 Attagene CIS-factorial TA basal promoter reporter; actives raise or lower the signal
How it was run: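 Transient MRTU transfection of HepG2 preceded 24 h compound exposure. Reporter mRNA levels were then read by RT-PCR with capillary electrophoresis, and this background-control endpoint was fitted bidirectionally to DMSO.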

[15] = ATG_TCF_b_cat_CIS: Attagene CIS-FACTORIAL HepG2 Assay for human T-Cell-Factor with beta-catenin (TCF/b-cat) (AID 2282965); details: HepG2 TCF/beta-catenin cis-reporter transcription, actives raise or lower the signal
How it was run: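 HepG2, transient MRTU transfection, cis-element-driven reporters (endogenous TFs). 24 h compound exposure. Readout: reporter mRNA by RT-PCR + 6-FAM primer extension, HpaI digest, capillary electrophoresis. Gain/loss fit vs DMSO baseline.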

[16] = ATG_TAL_CIS: Attagene CIS-FACTORIAL HepG2 Assay for human TAL Basal Promoter (AID 2282966); details: HepG2 Attagene cis-factorial TAL promoter reporter; actives raise or lower the signal;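 note: background control endpoint measuring basal TAL promoter reporter mRNA not a specific factor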
How it was run: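 Human hepatoma HepG2 cells, transfected with promoter-regulated reporter units, were treated 24 h. Reporter transcript levels, measured through RT-PCR and capillary electrophoresis, were fitted for gain or loss relative to DMSO.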

[17] = ATG_TGFb_CIS: Attagene CIS-FACTORIAL HepG2 Assay for human Transforming Growth Factor (TGF) (AID 2282967); details: HepG2 Attagene CIS TGFb reporter, mRNA transcription; actives raise or lower the signal
How it was run: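 After a 24-hour incubation with compound, transfected HepG2 cells were lysed for RNA; reporter cDNA was amplified, fluorescently end-labeled and separated by CE. DMSO served as baseline for bidirectional fits.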

[18] = target: Estrogen receptor (Homo sapiens) (UniProt P03372); assay: ATG_ERa_TRANS: Attagene TRANS-FACTORIAL HepG2 Assay for human Estrogen Receptor alpha (ERa) (AID 2282970; active = hit-call score of the fitted dose curve at least 0.9, where 1 is the maximum); details: HepG2 Attagene TRANS ERa GAL4 reporter, mRNA
Estrogen receptor (Homo sapiens), sequence (P03372 whole entry, looked up, the tested form may be a part): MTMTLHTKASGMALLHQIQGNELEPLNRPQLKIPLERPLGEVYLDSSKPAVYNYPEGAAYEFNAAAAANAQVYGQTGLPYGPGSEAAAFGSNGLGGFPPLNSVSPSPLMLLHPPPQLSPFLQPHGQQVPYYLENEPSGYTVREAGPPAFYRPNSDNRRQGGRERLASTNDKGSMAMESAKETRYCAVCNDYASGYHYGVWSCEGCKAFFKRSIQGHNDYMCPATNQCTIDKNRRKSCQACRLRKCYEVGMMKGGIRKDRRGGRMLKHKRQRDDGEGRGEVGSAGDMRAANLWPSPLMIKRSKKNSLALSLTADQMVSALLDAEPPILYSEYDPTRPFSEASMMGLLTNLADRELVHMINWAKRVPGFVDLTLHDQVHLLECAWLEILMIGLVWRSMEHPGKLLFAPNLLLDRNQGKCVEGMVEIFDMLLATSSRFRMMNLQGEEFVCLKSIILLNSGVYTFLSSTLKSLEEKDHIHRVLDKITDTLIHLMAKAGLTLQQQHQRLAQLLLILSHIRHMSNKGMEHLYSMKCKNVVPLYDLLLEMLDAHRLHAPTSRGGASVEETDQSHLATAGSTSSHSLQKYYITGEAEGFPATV
How it was run: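 Signal derives from fluorescence of labelled reporter PCR fragments separated by capillary electrophoresis. HepG2 cells transiently carrying multiple GAL4-UAS reporter units were treated 24 hours, and induction above DMSO baseline was fitted as activity.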

[19] = ATG_VDRE_CIS: Attagene CIS-FACTORIAL HepG2 Assay for human Vitamin D Receptor Element (VDRE) (AID 2282968); details: HepG2 VDRE cis-reporter transcription, actives raise or lower the signal
How it was run: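 Transient MRTU transfection of HepG2, 24 h compound exposure. Readout: reporter transcripts via RT-PCR and capillary electrophoresis, fluorescence. Bidirectional fit vs DMSO.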

[20] = target: Nuclear receptor subfamily 1 group I member 3 (Homo sapiens) (UniProt Q14994); assay: ATG_CAR_TRANS: Attagene TRANS-FACTORIAL HepG2 Assay for human Constitutive Androstane Receptor (CAR) (AID 2282969; active = hit-call score of the fitted dose curve at least 0.9, where 1 is the maximum;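 note: activators raise reporter mRNA above DMSO so AC50 marks induction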); details: HepG2 Attagene TRANS-FACTORIAL CAR reporter
Nuclear receptor subfamily 1 group I member 3 (Homo sapiens), sequence (Q14994 whole entry, looked up, the tested form may be a part): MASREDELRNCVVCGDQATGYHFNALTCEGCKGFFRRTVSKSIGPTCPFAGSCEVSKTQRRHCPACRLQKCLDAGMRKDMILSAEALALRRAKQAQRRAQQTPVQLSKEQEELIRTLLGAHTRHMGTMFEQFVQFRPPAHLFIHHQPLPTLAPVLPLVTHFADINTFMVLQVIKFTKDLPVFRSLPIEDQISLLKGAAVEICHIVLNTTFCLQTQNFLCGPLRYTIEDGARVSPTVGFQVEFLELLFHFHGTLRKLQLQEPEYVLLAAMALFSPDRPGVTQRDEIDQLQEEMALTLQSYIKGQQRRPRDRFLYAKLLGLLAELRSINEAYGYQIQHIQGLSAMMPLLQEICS
How it was run: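 Transiently transfected HepG2, multiplex TRANS reporters (CAR-Gal4 chimera driving GAL4-UAS reporter). 24 h dosing. Readout: reporter transcript by RT-PCR + capillary electrophoresis, fluorescence intensity; positive direction vs DMSO.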

## CC(=Cc1ccccc1)[N+](=O)[O-]
[1]
  outcome: inactive
[2]
  outcome: inactive
[3]
  AC50: 4.41 µM (active)
[4]
  outcome: inactive
[5]
  AC50: 13.7 µM (active)
[6]
  AC50: 11.1 µM (active)
[7]
  AC50: 4.02 µM (active)
[8]
  outcome: inactive
[9]
  outcome: inactive
[10]
  outcome: inactive
[11]
  outcome: inactive
[12]
  outcome: inactive
[13]
  outcome: inactive
[14]
  outcome: inactive
[15]
  outcome: inactive
[16]
  outcome: inactive
[17]
  outcome: inactive
[18]
  outcome: inactive

## CCOP(=S)(OCC)SCS(=O)(=O)C(C)(C)C
[1]
  outcome: inactive
[2]
  outcome: inactive
[3]
  outcome: inactive
[4]
  outcome: inactive
[5]
  outcome: inactive
[6]
  outcome: inactive
[7]
  AC50: 4.12 µM (active)
[8]
  outcome: inactive
[9]
  outcome: inactive
[10]
  outcome: inactive
[11]
  outcome: inactive
[12]
  outcome: inactive
[13]
  outcome: inactive
[14]
  outcome: inactive
[15]
  outcome: inactive
[16]
  outcome: inactive
[17]
  outcome: inactive
[19]
  outcome: inactive
[18]
  outcome: inactive

## O=C(N[C@H]1CN2CCC1CC2)c1ccc2c(c1)OCCO2
[1]
  outcome: inactive
[2]
  outcome: inactive
[3]
  outcome: inactive
[4]
  outcome: inactive
[5]
  outcome: inactive
[6]
  outcome: inactive
[7]
  outcome: inactive
[8]
  AC50: 100 µM (active)
[9]
  outcome: inactive
[10]
  outcome: inactive
[11]
  outcome: inactive
[12]
  outcome: inactive
[13]
  outcome: inactive
[15]
  outcome: inactive
[16]
  outcome: inactive
[17]
  outcome: inactive
[20]
  outcome: inactive

## O=C(O)c1cc(I)cc(I)c1I
[1]
  outcome: inactive
[2]
  outcome: inactive
[3]
  outcome: inactive
[4]
  outcome: inactive
[5]
  outcome: inactive
[6]
  outcome: inactive
[7]
  AC50: 30.3 µM (active)
[8]
  AC50: 27.8 µM (active)
[9]
  outcome: inactive
[10]
  outcome: inactive
[11]
  outcome: inactive
[12]
  outcome: inactive
[13]
  outcome: inactive
[15]
  outcome: inactive
[16]
  outcome: inactive
[17]
  outcome: inactive
[19]
  outcome: inactive

## OC(c1ccc(Cl)cc1)(c1ccc(Cl)cc1)c1cccnc1
[1]
  outcome: inactive
[2]
  outcome: inactive
[3]
  outcome: inactive
[4]
  outcome: inactive
[5]
  outcome: inactive
[6]
  outcome: inactive
[7]
  AC50: 1.89 µM (active)
[8]
  outcome: inactive
[9]
  outcome: inactive
[10]
  outcome: inactive
[11]
  outcome: inactive
[12]
  outcome: inactive
[13]
  outcome: inactive
[14]
  outcome: inactive
[15]
  outcome: inactive
[16]
  outcome: inactive
[17]
  outcome: inactive
[19]
  outcome: inactive
[18]
  outcome: inactive

## CC(C)(COCC1CO1)COCC1CO1 (stereo not drawn)
[1]
  outcome: inactive
[2]
  outcome: inactive
[3]
  outcome: inactive
[4]
  AC50: 100 µM (active)
[5]
  outcome: inactive
[6]
  outcome: inactive
[7]
  AC50: 27.3 µM (active)
[8]
  outcome: inactive
[9]
  outcome: inactive
[10]
  outcome: inactive
[11]
  outcome: inactive
[12]
  outcome: inactive
[13]
  outcome: inactive
[14]
  outcome: inactive
[15]
  outcome: inactive
[16]
  outcome: inactive
[17]
  outcome: inactive
[19]
  AC50: 38.7 µM (active)
[20]
  outcome: inactive
[18]
  outcome: inactive

## Fc1cccc(Cl)c1CCl
[1]
  outcome: inactive
[2]
  outcome: inactive
[3]
  AC50: 159 µM (active)
[4]
  outcome: inactive
[5]
  outcome: inactive
[6]
  AC50: 73.9 µM (active)
[7]
  outcome: inactive
[8]
  outcome: inactive
[9]
  outcome: inactive
[10]
  AC50: 100 µM (active)
[11]
  AC50: 65.3 µM (active)
[12]
  outcome: inactive
[13]
  outcome: inactive
[14]
  outcome: inactive
[15]
  AC50: 100 µM (active)
[16]
  outcome: inactive
[17]
  outcome: inactive
[20]
  outcome: inactive
